# According to article PMC7862700, “An all-to-all approach to the identification of sequence-specific readers for epigenetic DNA modifications on cytosine”:
# Key:
# Experiment in all cases: DAPPL (digital affinity profiling via proximity ligation, sequencing); 10 mM Tris-HCl pH 7.5, 50 mM NaCl, 1 mM DTT, 4% glycerol, room temperature, 30 min; GST-TFs on glutathione beads, 16-mer random dsDNA library, 0.1% formaldehyde crosslink after washing; high values mean tight binding
# FLI1 = molecular target: T1, FLI1 (Homo sapiens, UniProt Q01543 1-452); settings: protein: recombinant; tags: N-terminal GST; dsDNA, one strand shown
# T1 sequence: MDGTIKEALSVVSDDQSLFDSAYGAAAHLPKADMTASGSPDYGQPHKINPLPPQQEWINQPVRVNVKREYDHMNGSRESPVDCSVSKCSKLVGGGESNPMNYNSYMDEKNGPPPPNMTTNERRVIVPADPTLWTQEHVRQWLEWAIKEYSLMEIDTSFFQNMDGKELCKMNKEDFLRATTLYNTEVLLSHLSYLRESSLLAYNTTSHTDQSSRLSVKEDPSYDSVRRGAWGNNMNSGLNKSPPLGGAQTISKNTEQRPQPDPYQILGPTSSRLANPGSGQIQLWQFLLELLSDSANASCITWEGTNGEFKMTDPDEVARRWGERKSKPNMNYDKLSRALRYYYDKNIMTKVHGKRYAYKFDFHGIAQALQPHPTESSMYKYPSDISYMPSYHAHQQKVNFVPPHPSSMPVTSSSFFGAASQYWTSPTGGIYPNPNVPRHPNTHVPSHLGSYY
# In short: (§1)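 After expression in yeast as GST fusions, human transcription factors were bound to glutathione beads, DNA-barcoded and mixed with a tag-only sample. The pools were incubated with 200 nmole of a 16-mer random double-stranded DNA library in Tris/NaCl/DTT/glycerol buffer (30 min, room temperature), washed and crosslinked with 0.1% formaldehyde. Proximity ligation with BsaI/T4 ligase ran for 1 h at 37 °C, before PCR amplification and sequencing on an Illumina NextSeq500. Binding signal is a hexamer's read frequency for a factor divided by its frequency for the tag-only sample.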
# ELK1 = molecular target: T2, ELK1 (Homo sapiens, UniProt P19419 1-428); settings: protein: recombinant; tags: N-terminal GST; dsDNA, one strand shown
# T2 sequence: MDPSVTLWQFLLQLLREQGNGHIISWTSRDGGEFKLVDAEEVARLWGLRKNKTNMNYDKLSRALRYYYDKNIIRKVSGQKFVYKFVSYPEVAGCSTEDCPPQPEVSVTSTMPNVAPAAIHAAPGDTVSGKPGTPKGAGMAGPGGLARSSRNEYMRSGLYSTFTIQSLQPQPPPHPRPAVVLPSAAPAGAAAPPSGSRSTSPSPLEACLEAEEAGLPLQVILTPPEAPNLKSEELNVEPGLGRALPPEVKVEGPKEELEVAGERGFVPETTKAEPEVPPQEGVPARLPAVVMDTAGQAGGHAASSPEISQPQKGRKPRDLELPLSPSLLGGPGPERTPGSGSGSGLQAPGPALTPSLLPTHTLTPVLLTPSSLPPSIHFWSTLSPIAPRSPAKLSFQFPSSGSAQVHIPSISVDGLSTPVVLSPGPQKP
# In short: as §1
# GABPA = molecular target: T3, GABPA (Homo sapiens, UniProt Q06546 1-454); settings: protein: recombinant; tags: N-terminal GST; dsDNA, one strand shown
# T3 sequence: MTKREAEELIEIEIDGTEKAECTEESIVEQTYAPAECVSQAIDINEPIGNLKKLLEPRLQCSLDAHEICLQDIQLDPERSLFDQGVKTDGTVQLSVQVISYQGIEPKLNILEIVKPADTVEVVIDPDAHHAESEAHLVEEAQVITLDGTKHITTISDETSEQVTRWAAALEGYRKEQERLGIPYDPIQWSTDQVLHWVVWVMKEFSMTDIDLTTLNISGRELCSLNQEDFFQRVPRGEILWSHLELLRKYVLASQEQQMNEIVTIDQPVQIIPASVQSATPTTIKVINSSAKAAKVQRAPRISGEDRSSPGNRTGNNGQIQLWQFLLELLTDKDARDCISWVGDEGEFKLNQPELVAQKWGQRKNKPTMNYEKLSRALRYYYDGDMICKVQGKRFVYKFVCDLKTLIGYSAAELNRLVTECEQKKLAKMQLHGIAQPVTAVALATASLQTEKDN
# In short: as §1
# ERG = molecular target: T4, ERG (Homo sapiens, UniProt P11308 1-479); settings: protein: recombinant; tags: N-terminal GST; dsDNA, one strand shown
# T4 sequence: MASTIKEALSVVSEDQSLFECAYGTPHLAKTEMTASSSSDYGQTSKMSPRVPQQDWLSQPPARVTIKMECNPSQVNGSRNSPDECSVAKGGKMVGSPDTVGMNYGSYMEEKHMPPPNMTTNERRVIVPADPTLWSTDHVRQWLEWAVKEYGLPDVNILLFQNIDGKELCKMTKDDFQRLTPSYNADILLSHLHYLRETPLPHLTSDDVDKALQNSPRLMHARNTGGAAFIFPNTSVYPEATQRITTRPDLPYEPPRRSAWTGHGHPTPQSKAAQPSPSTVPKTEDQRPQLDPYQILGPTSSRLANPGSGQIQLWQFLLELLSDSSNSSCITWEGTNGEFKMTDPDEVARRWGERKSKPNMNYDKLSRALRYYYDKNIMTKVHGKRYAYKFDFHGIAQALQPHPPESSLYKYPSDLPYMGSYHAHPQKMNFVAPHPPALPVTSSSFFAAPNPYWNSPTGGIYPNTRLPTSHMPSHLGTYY
# In short: as §1
# ELF1 = ELF1 (Homo sapiens, UniProt P32519 1-619); settings: protein: recombinant; tags: N-terminal GST; dsDNA, one strand shown
# Chain of ELF1 (P32519 whole entry): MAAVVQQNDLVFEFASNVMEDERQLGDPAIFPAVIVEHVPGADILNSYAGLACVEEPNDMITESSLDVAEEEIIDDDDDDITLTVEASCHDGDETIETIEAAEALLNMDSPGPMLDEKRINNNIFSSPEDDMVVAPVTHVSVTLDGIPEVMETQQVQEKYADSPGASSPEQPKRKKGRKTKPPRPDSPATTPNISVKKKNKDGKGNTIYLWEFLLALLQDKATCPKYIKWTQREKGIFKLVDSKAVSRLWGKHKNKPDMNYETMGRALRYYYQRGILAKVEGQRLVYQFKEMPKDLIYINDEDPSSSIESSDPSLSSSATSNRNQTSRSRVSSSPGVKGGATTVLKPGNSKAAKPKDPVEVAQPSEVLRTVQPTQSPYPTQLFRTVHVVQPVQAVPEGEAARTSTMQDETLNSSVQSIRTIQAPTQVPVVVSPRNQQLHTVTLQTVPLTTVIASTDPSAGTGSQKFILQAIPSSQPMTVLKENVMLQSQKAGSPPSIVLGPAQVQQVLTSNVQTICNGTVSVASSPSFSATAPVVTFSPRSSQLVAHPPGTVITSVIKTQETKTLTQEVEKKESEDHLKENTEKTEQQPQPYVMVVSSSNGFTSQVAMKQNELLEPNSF
# In short: as §1
# EHF = molecular target: T5, EHF (Homo sapiens, UniProt Q9NZC4 1-300); settings: protein: recombinant; tags: N-terminal GST; dsDNA, one strand shown
# T5 sequence: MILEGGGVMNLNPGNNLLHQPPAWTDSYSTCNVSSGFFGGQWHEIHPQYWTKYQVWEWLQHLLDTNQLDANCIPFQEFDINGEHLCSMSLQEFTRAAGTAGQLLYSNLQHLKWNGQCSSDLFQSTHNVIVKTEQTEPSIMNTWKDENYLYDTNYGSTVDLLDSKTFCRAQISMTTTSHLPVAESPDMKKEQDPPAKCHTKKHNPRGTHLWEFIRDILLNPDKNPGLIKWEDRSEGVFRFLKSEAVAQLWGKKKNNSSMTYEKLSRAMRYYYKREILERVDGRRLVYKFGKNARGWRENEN
# In short: as §1
# SPI1 = SPI1 (Homo sapiens, UniProt P17947 1-270); settings: protein: recombinant; tags: N-terminal GST; dsDNA, one strand shown
# In short: as §1
# SPIB = SPIB (Homo sapiens, UniProt Q01892 1-262); settings: protein: recombinant; tags: N-terminal GST; dsDNA, one strand shown
# Chain of SPIB (Q01892 whole entry): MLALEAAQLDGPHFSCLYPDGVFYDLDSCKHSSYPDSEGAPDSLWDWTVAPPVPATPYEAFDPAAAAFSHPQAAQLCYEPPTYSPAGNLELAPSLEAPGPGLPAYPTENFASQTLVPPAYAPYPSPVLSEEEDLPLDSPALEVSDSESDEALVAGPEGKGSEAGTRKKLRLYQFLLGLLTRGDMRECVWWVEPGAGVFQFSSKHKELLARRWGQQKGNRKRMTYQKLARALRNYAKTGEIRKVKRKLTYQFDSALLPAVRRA
# In short: as §1
# ELK3 = molecular target: T6, ELK3 (Homo sapiens, UniProt P41970 1-407); settings: protein: recombinant; tags: N-terminal GST; dsDNA, one strand shown
# T6 sequence: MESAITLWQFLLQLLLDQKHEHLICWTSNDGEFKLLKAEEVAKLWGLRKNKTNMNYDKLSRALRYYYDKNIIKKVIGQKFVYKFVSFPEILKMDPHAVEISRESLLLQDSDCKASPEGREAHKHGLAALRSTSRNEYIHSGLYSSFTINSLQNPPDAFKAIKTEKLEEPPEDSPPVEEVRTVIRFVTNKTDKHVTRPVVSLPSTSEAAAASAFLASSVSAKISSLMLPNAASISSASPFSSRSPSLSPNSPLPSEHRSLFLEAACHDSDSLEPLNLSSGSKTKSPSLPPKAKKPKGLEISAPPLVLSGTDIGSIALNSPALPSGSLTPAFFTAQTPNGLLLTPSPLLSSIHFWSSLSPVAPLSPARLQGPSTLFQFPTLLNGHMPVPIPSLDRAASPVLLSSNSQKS
# In short: as §1
# FEV = molecular target: T7, FEV (Homo sapiens, UniProt Q99581 1-238); settings: protein: recombinant; tags: N-terminal GST; dsDNA, one strand shown
# T7 sequence: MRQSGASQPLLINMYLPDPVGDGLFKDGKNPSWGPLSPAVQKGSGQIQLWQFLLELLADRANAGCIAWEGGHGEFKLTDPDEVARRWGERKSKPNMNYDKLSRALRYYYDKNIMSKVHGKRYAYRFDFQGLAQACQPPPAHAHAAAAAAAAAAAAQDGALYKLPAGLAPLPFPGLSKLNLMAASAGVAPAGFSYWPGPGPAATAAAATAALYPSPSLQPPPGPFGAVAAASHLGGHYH
# In short: as §1
# ETV5 = ETV5 (Homo sapiens, UniProt P41161 1-510); settings: protein: recombinant; tags: N-terminal GST; dsDNA, one strand shown
# Chain of ETV5 (P41161 whole entry): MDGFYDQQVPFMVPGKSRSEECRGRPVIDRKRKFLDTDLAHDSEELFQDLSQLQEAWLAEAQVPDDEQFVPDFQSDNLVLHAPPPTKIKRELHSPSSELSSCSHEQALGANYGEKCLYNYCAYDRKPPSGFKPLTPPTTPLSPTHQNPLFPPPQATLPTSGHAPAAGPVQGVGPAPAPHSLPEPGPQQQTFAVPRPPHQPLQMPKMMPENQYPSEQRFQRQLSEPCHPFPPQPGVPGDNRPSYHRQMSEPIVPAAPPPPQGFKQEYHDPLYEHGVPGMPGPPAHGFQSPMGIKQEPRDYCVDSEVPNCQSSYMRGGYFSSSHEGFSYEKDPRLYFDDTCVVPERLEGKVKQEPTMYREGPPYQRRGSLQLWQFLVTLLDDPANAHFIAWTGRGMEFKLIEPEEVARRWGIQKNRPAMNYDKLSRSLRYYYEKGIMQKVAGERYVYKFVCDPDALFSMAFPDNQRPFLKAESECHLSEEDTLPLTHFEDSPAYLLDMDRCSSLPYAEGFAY
# In short: as §1
# HSF1 = HSF1 (Homo sapiens, UniProt Q00613 1-529); settings: protein: recombinant; tags: N-terminal GST; chain copies: 3; dsDNA, one strand shown
# Chain of HSF1 (Q00613 whole entry): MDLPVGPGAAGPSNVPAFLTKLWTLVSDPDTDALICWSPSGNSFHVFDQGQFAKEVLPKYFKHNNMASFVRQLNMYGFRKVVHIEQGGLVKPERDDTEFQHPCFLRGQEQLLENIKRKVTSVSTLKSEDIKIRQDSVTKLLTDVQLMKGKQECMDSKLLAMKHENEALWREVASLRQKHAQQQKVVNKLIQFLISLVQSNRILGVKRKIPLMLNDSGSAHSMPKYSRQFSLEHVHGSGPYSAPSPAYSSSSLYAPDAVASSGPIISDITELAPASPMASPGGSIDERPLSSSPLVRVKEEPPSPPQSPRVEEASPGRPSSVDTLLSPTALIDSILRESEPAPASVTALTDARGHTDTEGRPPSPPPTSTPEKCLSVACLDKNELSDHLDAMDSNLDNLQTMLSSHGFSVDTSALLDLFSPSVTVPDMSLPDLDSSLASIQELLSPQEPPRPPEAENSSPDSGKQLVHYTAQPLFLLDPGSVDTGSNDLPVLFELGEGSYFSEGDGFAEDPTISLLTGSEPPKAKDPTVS
# In short: as §1
# SPIC = molecular target: T8, SPIC (Homo sapiens, UniProt Q8N5J4 1-248); settings: protein: recombinant; tags: N-terminal GST; dsDNA, one strand shown
# T8 sequence: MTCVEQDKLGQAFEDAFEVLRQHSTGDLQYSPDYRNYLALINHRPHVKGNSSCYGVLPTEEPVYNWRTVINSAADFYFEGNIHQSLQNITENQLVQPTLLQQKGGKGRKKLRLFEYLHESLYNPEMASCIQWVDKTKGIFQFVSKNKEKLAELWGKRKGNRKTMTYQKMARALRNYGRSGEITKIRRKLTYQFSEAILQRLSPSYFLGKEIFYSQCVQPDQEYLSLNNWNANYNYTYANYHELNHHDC
# In short: as §1
# ELF4 = ELF4 (Homo sapiens, UniProt Q99607 1-663); settings: protein: recombinant; tags: N-terminal GST; dsDNA, one strand shown
# Chain of ELF4 (Q99607 whole entry): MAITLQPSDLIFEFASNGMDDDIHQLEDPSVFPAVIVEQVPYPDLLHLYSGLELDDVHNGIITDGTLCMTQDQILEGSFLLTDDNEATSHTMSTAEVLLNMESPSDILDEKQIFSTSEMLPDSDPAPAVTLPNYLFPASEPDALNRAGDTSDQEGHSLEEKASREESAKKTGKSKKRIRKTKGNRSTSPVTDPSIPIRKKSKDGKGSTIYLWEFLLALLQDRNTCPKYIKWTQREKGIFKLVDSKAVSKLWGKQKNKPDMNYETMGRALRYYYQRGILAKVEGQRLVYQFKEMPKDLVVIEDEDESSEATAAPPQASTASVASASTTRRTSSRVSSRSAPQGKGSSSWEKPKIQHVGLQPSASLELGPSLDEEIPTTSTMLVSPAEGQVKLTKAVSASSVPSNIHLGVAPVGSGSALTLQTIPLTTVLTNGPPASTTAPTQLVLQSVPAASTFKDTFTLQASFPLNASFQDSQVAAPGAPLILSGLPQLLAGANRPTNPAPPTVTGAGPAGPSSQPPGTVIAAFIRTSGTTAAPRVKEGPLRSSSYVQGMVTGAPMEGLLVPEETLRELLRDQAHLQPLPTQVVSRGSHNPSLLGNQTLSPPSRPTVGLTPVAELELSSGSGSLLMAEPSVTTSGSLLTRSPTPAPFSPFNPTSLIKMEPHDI
# In short: as §1
# ELK4 = molecular target: T9, ELK4 (Homo sapiens, UniProt P28324-2 1-405); settings: protein: recombinant; tags: N-terminal GST; dsDNA, one strand shown
# T9 sequence: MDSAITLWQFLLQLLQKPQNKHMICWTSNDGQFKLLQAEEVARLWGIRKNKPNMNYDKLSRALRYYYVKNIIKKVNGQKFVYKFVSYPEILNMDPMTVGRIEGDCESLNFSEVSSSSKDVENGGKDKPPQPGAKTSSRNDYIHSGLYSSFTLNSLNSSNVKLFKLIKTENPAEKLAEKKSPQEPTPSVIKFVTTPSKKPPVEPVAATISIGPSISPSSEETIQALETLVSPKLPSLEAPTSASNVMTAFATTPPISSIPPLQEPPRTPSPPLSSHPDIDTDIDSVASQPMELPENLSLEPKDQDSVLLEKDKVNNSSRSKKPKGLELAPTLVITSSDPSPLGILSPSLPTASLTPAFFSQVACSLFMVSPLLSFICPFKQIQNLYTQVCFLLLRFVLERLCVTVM
# In short: as §1
# ETV2 = molecular target: T10, ETV2 (Homo sapiens, UniProt O00321 1-342); settings: protein: recombinant; tags: N-terminal GST; dsDNA, one strand shown
# T10 sequence: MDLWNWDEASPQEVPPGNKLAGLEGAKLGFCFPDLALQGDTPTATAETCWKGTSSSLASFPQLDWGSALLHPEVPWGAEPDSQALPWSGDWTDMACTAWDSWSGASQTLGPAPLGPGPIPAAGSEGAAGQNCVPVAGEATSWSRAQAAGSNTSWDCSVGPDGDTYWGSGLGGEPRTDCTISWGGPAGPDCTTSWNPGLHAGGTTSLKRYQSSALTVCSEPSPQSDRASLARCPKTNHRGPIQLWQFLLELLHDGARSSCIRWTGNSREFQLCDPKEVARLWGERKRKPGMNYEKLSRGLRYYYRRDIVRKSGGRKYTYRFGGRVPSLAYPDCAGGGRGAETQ
# In short: as §1
# ELF3 = molecular target: T11, ELF3 (Homo sapiens, UniProt P78545 1-371); settings: protein: recombinant; tags: N-terminal GST; dsDNA, one strand shown
# T11 sequence: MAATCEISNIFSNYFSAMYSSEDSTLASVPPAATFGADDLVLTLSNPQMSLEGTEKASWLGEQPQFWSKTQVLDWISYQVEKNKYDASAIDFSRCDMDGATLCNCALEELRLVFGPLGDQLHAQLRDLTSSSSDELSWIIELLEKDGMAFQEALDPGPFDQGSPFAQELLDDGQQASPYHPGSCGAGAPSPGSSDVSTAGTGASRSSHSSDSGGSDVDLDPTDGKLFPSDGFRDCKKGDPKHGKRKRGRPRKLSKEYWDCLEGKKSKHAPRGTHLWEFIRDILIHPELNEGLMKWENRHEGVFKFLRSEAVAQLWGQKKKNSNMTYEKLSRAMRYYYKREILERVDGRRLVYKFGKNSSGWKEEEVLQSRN
# In short: as §1
# CRX = CRX (Homo sapiens, UniProt O43186 1-299); settings: protein: recombinant; tags: N-terminal GST; dsDNA, one strand shown
# Chain of CRX (O43186 whole entry): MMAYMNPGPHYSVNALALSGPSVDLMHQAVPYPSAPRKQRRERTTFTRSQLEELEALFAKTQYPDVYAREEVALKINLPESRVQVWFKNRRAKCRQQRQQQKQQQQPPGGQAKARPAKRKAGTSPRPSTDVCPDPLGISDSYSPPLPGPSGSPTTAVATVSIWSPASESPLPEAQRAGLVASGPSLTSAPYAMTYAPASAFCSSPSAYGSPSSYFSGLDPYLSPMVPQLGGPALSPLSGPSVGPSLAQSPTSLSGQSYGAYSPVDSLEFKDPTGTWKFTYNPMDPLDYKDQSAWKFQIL
# In short: as §1
# ETV1 = ETV1 (Homo sapiens, UniProt P50549 1-477); settings: protein: recombinant; tags: N-terminal GST; dsDNA, one strand shown
# Chain of ETV1 (P50549 whole entry): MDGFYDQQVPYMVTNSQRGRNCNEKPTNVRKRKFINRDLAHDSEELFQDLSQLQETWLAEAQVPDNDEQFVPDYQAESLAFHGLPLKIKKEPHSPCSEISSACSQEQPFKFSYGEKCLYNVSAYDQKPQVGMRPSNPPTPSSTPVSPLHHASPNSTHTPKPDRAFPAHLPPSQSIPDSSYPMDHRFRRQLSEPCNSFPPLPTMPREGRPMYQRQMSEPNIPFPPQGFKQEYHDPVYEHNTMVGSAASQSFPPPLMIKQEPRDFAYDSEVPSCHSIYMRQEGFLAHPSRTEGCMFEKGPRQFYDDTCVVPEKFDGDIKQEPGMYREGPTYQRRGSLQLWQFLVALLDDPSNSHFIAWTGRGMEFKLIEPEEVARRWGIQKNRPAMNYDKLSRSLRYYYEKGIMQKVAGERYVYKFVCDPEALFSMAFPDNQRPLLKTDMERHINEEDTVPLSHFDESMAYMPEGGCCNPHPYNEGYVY
# In short: as §1
sequence,measurement,setting,value
TATGAA,binding signal,FLI1,"1.18 fold enrichment (6-mer frequency, TF over GST control)"
same,binding signal,ELK1,"1.17 fold enrichment (6-mer frequency, TF over GST control)"
same,binding signal,GABPA,"1.21 fold enrichment (6-mer frequency, TF over GST control)"
same,binding signal,ERG,"1.14 fold enrichment (6-mer frequency, TF over GST control)"
same,binding signal,ELF1,"1.18 fold enrichment (6-mer frequency, TF over GST control)"
same,binding signal,EHF,"1.12 fold enrichment (6-mer frequency, TF over GST control)"
same,binding signal,SPI1,"1.19 fold enrichment (6-mer frequency, TF over GST control)"
same,binding signal,SPIB,"1.17 fold enrichment (6-mer frequency, TF over GST control)"
same,binding signal,ELK3,"1.16 fold enrichment (6-mer frequency, TF over GST control)"
same,binding signal,FEV,"1.14 fold enrichment (6-mer frequency, TF over GST control)"
same,binding signal,ETV5,"1.12 fold enrichment (6-mer frequency, TF over GST control)"
same,binding signal,HSF1,"1.21 fold enrichment (6-mer frequency, TF over GST control)"
same,binding signal,SPIC,"1.4 fold enrichment (6-mer frequency, TF over GST control)"
same,binding signal,ELF4,"1.26 fold enrichment (6-mer frequency, TF over GST control)"
same,binding signal,ELK4,"1.13 fold enrichment (6-mer frequency, TF over GST control)"
same,binding signal,ETV2,"1.17 fold enrichment (6-mer frequency, TF over GST control)"
same,binding signal,ELF3,"1.29 fold enrichment (6-mer frequency, TF over GST control)"
same,binding signal,CRX,"1.25 fold enrichment (6-mer frequency, TF over GST control)"
same,binding signal,ETV1,"1.14 fold enrichment (6-mer frequency, TF over GST control)"
